Results from PubChem BioAssay (NCI).
Several values for one entry are separate records, joined by “and”; a condition that tells them apart may be missing. Equal entries are not always repeated. Compounds without any hit were thinned out: in the full panel of roughly 83,000, 20% have a hit.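 Compound tested at a single concentration for 48 hours in 96-well plates; a percent growth value below 10 was scored as active.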 Activity calls are given as the source filed them.

Assays:
Assay in all cases: NCI-60 one-dose screen, 48 h (100 = growth as untreated, 0 = no growth, -100 = all killed)
Conditions in all cases: 10 µM
NCI-H23 lung = tested on: NCI-H23 lung
NCI-H226 lung = tested on: NCI-H226 lung
NCI-H322M lung = tested on: NCI-H322M lung
HOP-62 NSCLC = tested on: HOP-62 NSCLC
NCI-H460 lung = tested on: NCI-H460 lung
NCI-H522 lung = tested on: NCI-H522 lung
A549/ATCC NSCLC = tested on: A549/ATCC NSCLC
786-0 renal = tested on: 786-0 renal
COLO 205 colon = tested on: COLO 205 colon
DU-145 prostate = tested on: DU-145 prostate
K-562 leukemia = tested on: K-562 leukemia
MALME-3M melanoma = tested on: MALME-3M melanoma
MDA-MB-231 breast = tested on: MDA-MB-231 breast
RXF 393 renal = tested on: RXF 393 renal
SF-268 CNS = tested on: SF-268 CNS
SF-295 CNS = tested on: SF-295 CNS
SF-539 CNS = tested on: SF-539 CNS
UACC-257 melanoma = tested on: UACC-257 melanoma
M14 melanoma = tested on: M14 melanoma
HOP-92 NSCLC = tested on: HOP-92 NSCLC

Measured: growth

C/C1=C\[C@H](C)C[C@H](C)OC(=O)C[C@H](c2ccc(O)cc2)NC(=O)[C@@H](Cc2c(Br)[nH]c3ccccc23)N(C)C(=O)[C@H](C)NC(=O)[C@@H](C)C1
active: NCI-H23 lung -4.18% | NCI-H226 lung -6.93% | NCI-H322M lung 8.82% | HOP-62 NSCLC -40.4% | NCI-H460 lung -13% | NCI-H522 lung -62.5% | A549/ATCC NSCLC 3.5% | 786-0 renal -55.9% | COLO 205 colon 9.93% | DU-145 prostate -15.6% | K-562 leukemia 0.288% | MALME-3M melanoma -65% | MDA-MB-231 breast -33.2% | RXF 393 renal -49.2% | SF-268 CNS -30.3% | SF-295 CNS -61.2% | SF-539 CNS -36.8% | UACC-257 melanoma 0.643% | M14 melanoma -71.2%

O=[N+]([O-])/C=C/c1ccc([N+](=O)[O-])cc1
5.65% (active) and 18.5% (inactive): K-562 leukemia
-4.16% (active) and 96.5% (inactive): UACC-257 melanoma
-29.1% (active) and 66.1% (inactive): M14 melanoma
-27.5% (active) and 75.7% (inactive): SF-539 CNS
inactive: NCI-H23 lung 56.7% and 68.7% | NCI-H226 lung 114% | NCI-H322M lung 90.4% and 92.5% | HOP-62 NSCLC 69.5% and 107% | NCI-H460 lung 19.9% and 102% | HOP-92 NSCLC 67.6% and 97.8% | NCI-H522 lung 81.6% and 47.3% | A549/ATCC NSCLC 44.2% and 101% | 786-0 renal 55.2% and 98.1% | MALME-3M melanoma 66.7% and 54.6% | MDA-MB-231 breast 66.5% and 84.5% | RXF 393 renal 101% | SF-268 CNS 25.4% and 103% | SF-295 CNS 76.2% and 104%
-47.5% (active) and 72.1% (inactive): DU-145 prostate

S=C=NCCc1ccccc1
inactive: NCI-H23 lung 20% | NCI-H226 lung 85.8% | NCI-H322M lung 110% | HOP-62 NSCLC 85.2% | NCI-H460 lung 58.5% | HOP-92 NSCLC 56.5% | NCI-H522 lung 44.1% | A549/ATCC NSCLC 61.7% | 786-0 renal 71.5% | COLO 205 colon 63.1% | DU-145 prostate 44.5% | K-562 leukemia 20.4% | MALME-3M melanoma 88.7% | MDA-MB-231 breast 38.4% | RXF 393 renal 31.5% | SF-268 CNS 58.2% | SF-295 CNS 115% | SF-539 CNS 29.1% | UACC-257 melanoma 88.5%

COc1cc([N+](=O)[O-])c2ncccc2c1[N+](=O)[O-]
active: NCI-H522 lung -47.9%
inactive: NCI-H23 lung 73.4% | NCI-H226 lung 77.1% | NCI-H322M lung 103% | HOP-62 NSCLC 105% | NCI-H460 lung 87.3% | HOP-92 NSCLC 95.7% | A549/ATCC NSCLC 97.9% | 786-0 renal 77.7% | COLO 205 colon 86.1% | DU-145 prostate 98.4% | K-562 leukemia 29.4% | MALME-3M melanoma 114% | MDA-MB-231 breast 78.2% | RXF 393 renal 59.4% | SF-268 CNS 52.6% | SF-295 CNS 94.3% | SF-539 CNS 13% | UACC-257 melanoma 50.4% | M14 melanoma 65.8%

N#CCc1ccccc1
inactive: NCI-H23 lung 102% | NCI-H226 lung 96.3% | NCI-H322M lung 105% | HOP-62 NSCLC 97.4% | NCI-H460 lung 106% | HOP-92 NSCLC 82.2% | NCI-H522 lung 99.4% | A549/ATCC NSCLC 101% | 786-0 renal 101% | DU-145 prostate 113% | K-562 leukemia 98.3% | MALME-3M melanoma 111% | MDA-MB-231 breast 98.4% | RXF 393 renal 111% | SF-268 CNS 93.4% | SF-295 CNS 104% | SF-539 CNS 96.5% | UACC-257 melanoma 103% | M14 melanoma 98.5%

CC(Cc1ccc2c(c1)OCO2)NN (centres undefined)
inactive: NCI-H23 lung 90.5% | NCI-H226 lung 87.1% | NCI-H322M lung 99.5% | HOP-62 NSCLC 73.9% | NCI-H460 lung 105% | HOP-92 NSCLC 76.6% | NCI-H522 lung 84% | A549/ATCC NSCLC 82.8% | 786-0 renal 88.2% | COLO 205 colon 99% | DU-145 prostate 113% | K-562 leukemia 82% | MALME-3M melanoma 97.2% | MDA-MB-231 breast 104% | RXF 393 renal 111% | SF-268 CNS 100% | SF-295 CNS 91% | SF-539 CNS 91.9% | M14 melanoma 96.7%

O=C(O)c1cc(Cc2ccc(O)c(C(=O)O)c2)ccc1O (tested in a mixture with another compound)
inactive: NCI-H23 lung 87.6% | NCI-H226 lung 88.7% | NCI-H322M lung 87% | HOP-62 NSCLC 79.3% | NCI-H460 lung 65.9% | A549/ATCC NSCLC 79.9% | 786-0 renal 78% | DU-145 prostate 83% | K-562 leukemia 68.5% | MALME-3M melanoma 89.6% | MDA-MB-231 breast 66.8% | RXF 393 renal 39.6% | SF-268 CNS 76.9% | SF-295 CNS 13.3% | SF-539 CNS 79.2% | UACC-257 melanoma 60.5% | M14 melanoma 80.5%
active: HOP-92 NSCLC -49.4% | NCI-H522 lung -49.9%
